Experimental data as given in the OligoGym collection.

target: RPL19; assay: pooled miR-30 sensor sort-seq; sequence = guide strand; settings: shRNA
Note: reference of the scale not given here.

Question: ATACATGTGGCGATCGATCTTC was tested. Which sensor-assay potency score (higher = more potent) did it give?
Answer: 0.46

Question: How did the sensor-assay potency score (higher = more potent) turn out when TTGCGTGCTTCCTTGGTCTTAG was run?
Answer: -0.319

Question: Which sensor-assay potency score (higher = more potent) does the source give for TTCATTGGTCTCATTGGGGTCT here?
Answer: 0.294

Question: How did the sensor-assay potency score (higher = more potent) turn out when AAGTCTTGATGATCTCCTCCTT was run?
Answer: 0.211

target: RPL27; assay: as above; settings: shRNA

Question: TTCACGATGACAGCTTTGCGTC was tested. Which sensor-assay potency score (higher = more potent) did it give?
Answer: -0.995

Question: For TTGTTCTTGCCTGTCTTGTATC, which sensor-assay potency score (higher = more potent) is on record?
Answer: -1.8

Question: With TACACTTTCACAAAAGATTTTA as the sequence, how does the sensor-assay potency score (higher = more potent) read?
Answer: -0.949

Question: Which sensor-assay potency score (higher = more potent) does the source give for TCTCTCTTCAAACTTGACCTTG here?
Answer: -0.698

Question: Which sensor-assay potency score (higher = more potent) does the source give for ATTGACGACAGTTTTGTCCAAG here?
Answer: -1.31

Question: Which sensor-assay potency score (higher = more potent) does the source give for AGGATCTCTGAAGACATCCTTA here?
Answer: -1.41

Question: How did the sensor-assay potency score (higher = more potent) turn out when TTCTTCACGATGACAGCTTTGC was run?
Answer: -0.801

Question: With TTTATCTTTGATCTCTTGGCGA as the sequence, how does the sensor-assay potency score (higher = more potent) read?
Answer: -0.218

Question: With TTATCTTTGATCTCTTGGCGAT as the sequence, how does the sensor-assay potency score (higher = more potent) read?
Answer: -0.525

Question: With TATCTTTGATCTCTTGGCGATC as the sequence, how does the sensor-assay potency score (higher = more potent) read?
Answer: -1.37

Question: With TTTAAGAGCAGGATCTCTGAAG as the sequence, how does the sensor-assay potency score (higher = more potent) read?
Answer: -0.365

Question: Which sensor-assay potency score (higher = more potent) does the source give for ATATCCACAGAGTACCTTGTGG here?
Answer: -0.336

target: RPS27; assay: as above; settings: shRNA

Question: With TTTTATAGCATCCTGGGCATTT as the sequence, how does the sensor-assay potency score (higher = more potent) read?
Answer: -0.741

Question: With TTCACATCCATGAAGTAGGAAT as the sequence, how does the sensor-assay potency score (higher = more potent) read?
Answer: -1.13

Question: With TAAGCCTTGCTTTTCCTCCTGT as the sequence, how does the sensor-assay potency score (higher = more potent) read?
Answer: 0.376

Question: TTCTTCTTGTGTTTCCTCTTCT was tested. Which sensor-assay potency score (higher = more potent) did it give?
Answer: 0.637

Question: Which sensor-assay potency score (higher = more potent) does the source give for TTCCTCTTCTCCTCTTCTGGAG here?
Answer: -0.516

Question: How did the sensor-assay potency score (higher = more potent) turn out when TTGCTTTTCCTCCTGTAGGCTG was run?
Answer: -0.847

Question: With TGAAGGAACATCCTTCTGTAAG as the sequence, how does the sensor-assay potency score (higher = more potent) read?
Answer: -1.76

Question: Which sensor-assay potency score (higher = more potent) does the source give for TGATTTTATAGCATCCTGGGCA here?
Answer: -0.287

Question: Which sensor-assay potency score (higher = more potent) does the source give for TGGTGATTTTATAGCATCCTGG here?
Answer: -1.63

Question: For TTTCACATCCATGAAGTAGGAA, which sensor-assay potency score (higher = more potent) is on record?
Answer: 0.096

Question: For TCCTCTTCTCCTCTTCTGGAGA, which sensor-assay potency score (higher = more potent) is on record?
Answer: -1.67

Question: With TTGTGCATGGCTAAAGACCGTG as the sequence, how does the sensor-assay potency score (higher = more potent) read?
Answer: -0.673

target: RPS28; assay: as above; settings: shRNA

Question: How did the sensor-assay potency score (higher = more potent) turn out when TTTTACATTGCGGATGATGGAT was run?
Answer: -0.481

Question: How did the sensor-assay potency score (higher = more potent) turn out when TCGCTCTGACTCCAAAAGGGTG was run?
Answer: -1.7

Question: How did the sensor-assay potency score (higher = more potent) turn out when TGCACTGTCCCTGAGAACCGGT was run?
Answer: -1.07

Question: With TTGCGGATGATGGATCGGCTCG as the sequence, how does the sensor-assay potency score (higher = more potent) read?
Answer: -1.36

Question: TCGGCTCGTGTCGTCCATGAAT was tested. Which sensor-assay potency score (higher = more potent) did it give?
Answer: -1.75

Question: Which sensor-assay potency score (higher = more potent) does the source give for TGATGGATCGGCTCGTGTCGTC here?
Answer: -1.07

Question: AATTCCACGCGCACCTGCGTGC was tested. Which sensor-assay potency score (higher = more potent) did it give?
Answer: -0.771

Question: Which sensor-assay potency score (higher = more potent) does the source give for TTGGTGACCCTGGCCAGCTTGA here?
Answer: -1.2

Question: With TGTCCCTGAGAACCGGTCCTGC as the sequence, how does the sensor-assay potency score (higher = more potent) read?
Answer: -1.38

Question: How did the sensor-assay potency score (higher = more potent) turn out when TGGATCGGCTCGTGTCGTCCAT was run?
Answer: -1.14

Question: For TTTACATTGCGGATGATGGATC, which sensor-assay potency score (higher = more potent) is on record?
Answer: -1.07
